The source of these data is PubChem BioAssay (NCATS).

SMILES strings stand for the structures. Values without a mark were called inactive. Inconclusive results are not listed. Activity calls are given as the source filed them. Unless noted, calls come from the whole dose curve; as a rule, active = well fitted curve in the direction sought with a large enough effect; inconclusive = small, poorly fitted or top-dose-only effect, or another doubt; inactive = no such curve, though single readings can be large; an effect the other way counts as inactive or inconclusive.

Assay [1] is described as follows: Stat Signaling Pathway (AID 446; active = well fitted curve in either direction with a large enough effect, not every such curve was filed as active;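 note: ME-180 cervical cancer cells given 40 pM IL-6 alongside compound; SIE-controlled beta-lactamase reporter measured as 460/530 nm FRET emission ratio; % is set by controls: 0 for no effect and ±100 for the full control effect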). In short, it runs like this: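 Compound effects on IL-6-induced STAT reporter activity were measured in ME-180 cells. After overnight culture, cells were co-treated with 40 pM IL-6 for 5 hrs before beta-lactamase substrate loading at room temperature.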
Assay [2] addresses Dual specificity protein kinase CLK4 (Homo sapiens) (UniProt Q9HAZ1). The assay is described as follows: qHTS Assay for Inhibitors of CDC-like Kinase 4 (ADP-FP Assay) (AID 1795). Note: nearly all actives have a fitted effect of over 60% in size. Note: potency is the fitted concentration of half-maximal effect. Put shortly: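 Kinase activity was measured as ADP production using Transcreener orange tracer (4 nM) and ADP antibody (1 ug/mL) fluorescence polarization, with ADP calculated from a calibration curve. The 1 h reaction contained 6.25 nM Clk4, 1 uM ATP and 100 uM RS peptide at pH 7.5 with Mg2+.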

For assay [3], the target named is Ubiquitin carboxyl-terminal hydrolase 1 (Homo sapiens) (UniProt O94782). The assay is described as follows: Inhibitors of USP1/UAF1: Pilot qHTS (AID 504865). Note: nearly all actives have a fitted effect of over 35% in size. Note: potency is the fitted concentration of half-maximal effect. In short, it runs like this:
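Deubiquitinase activity followed as kinetic rhodamine fluorescence release from 150 nM Ub-Rho. 1 nM USP1/UAF1 with compound, after 15 min room-temperature preincubation, in HEPES pH 7.8 buffer containing TCEP, EDTA, BSA and Tween-20.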

For assay [4], the target named is Glucocorticoid receptor (Homo sapiens) (UniProt P04150). The assay is described as follows: GR-GFP Redistribution (AID 450;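 active = compounds whose dose series gives a full or clear partial fitted curve of increased nuclear translocation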; note: potency is the fitted concentration of half-maximal effect). Particulars: U2OS GR-GFP nuclear translocation, laser cytometry, 2 h.
Assay [5] has as its target Mitogen-activated protein kinase 10 (Mus musculus) (UniProt Q61831). The assay is described as follows: JNK3 AlphaScreen Assay (AID 530; active = well fitted curve in either direction with a large enough effect, not every such curve was filed as active;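 note: kinase came from lysate of stimulated human HepG2 cells; signal reports phosphorylation of biotinylated GST-cJun 1-79 at Ser73 with 10 µM ATP; series mostly up to about 57 µM; % is set by controls: 0 for no effect and ±100 for the full control effect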). In short, it runs like this: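 HepG2 lysate (IL-1b/TNFa pre-activated) + biotin-GST-cJun 1-79 + anti-pSer73 cJun; cpd titration, 15 min RT; ATP 10 uM start; Tris pH 7.6, MgCl2, DTT, vanadate; beads in EDTA buffer; AlphaScreen.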
Assay [6] is described as follows: Viability counterscreen for antagonist of constitutive androstane receptor (CAR) against the NCATS DSHEA and TCM libraries (AID 1794837).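 Note: compound exposure lasted 24 h before viability reading; 0% is about no effect.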 In short, it runs like this:
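Viability was measured by CellTiter-Fluor fluorescence (405/540 nm, 1 hr) in HepG2-CYP2B6-hCAR cells. Cells were co-treated 24 hr with 48 uM CITCO (final), antagonist mode, and test substances.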

Assay [7] can be described thus: Viability counterscreen for agonist of constitutive androstane receptor (CAR) against the NCATS DSHEA and TCM libraries (AID 1794838). Note: 0% is about no effect. Put shortly: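 Cell viability, from CellTiter-Fluor fluorescence (405/540 nm), was scored after a 24 h, 37C exposure of HepG2 cells carrying CYP2B6 reporter and hCAR to test substances in presence of 0.75 uM PK11195.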
Assay [8] has as its target Nuclear receptor subfamily 1 group I member 3 (Homo sapiens) (UniProt Q14994). The assay is described as follows: Primary qHTS for agonist of constitutive androstane receptor (CAR) against the NCATS DSHEA and TCM libraries (AID 1794839).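 Note: HepG2 cells expressing human CAR with a CYP2B6 reporter plus PK11195 antagonist; luciferase reporter luminescence read with ONE-Glo; 0% is about no effect.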 In short, it runs like this:
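Agonist mode in presence of hCAR antagonist PK11195 (0.75 µM final): test substances, 24 h, 37 °C, on HepG2-CYP2B6-hCAR cells. Same-well readouts: fluorescence viability, then ONE-Glo luminescence; CITCO as reference agonist.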

The nature of assay [9]: HepG2 viability counterscreen (readout 2: ATP content) against the NCATS DSHEA and TCM libraries (AID 1794840).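 Note: HepG2 cells exposed to substances for about 24 h; 0% is about no effect.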 Put shortly:
(§1)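 Readout 1: cellular protease activity, GF-AFC substrate (25 uM final, 30 min, fluorescence 380/510 nm). Readout 2: ATP content by CellTiter-Glo luminescence after 30 min at RT. Both follow ~24 h exposure of HepG2 cells (1,000/well) to substances.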

Assay [10] can be described thus: HepG2 viability counterscreen (readout 1: protease activity) against the NCATS DSHEA and TCM libraries (AID 1794841).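 Note: cells exposed to compounds for about 24 h before the protease read; 0% is about no effect.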 Put shortly: as §1
The target in assay [11] is Cytochrome P450 2D6 (Homo sapiens) (UniProt P10635). The assay is described as follows: qHTS for inhibitors of CYP2D6 against the NCATS DSHEA and TCM libraries (AID 1919972). Note: % is set by controls: 0 for no effect and ±100 for the full control effect. Put shortly: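 qHTS, concentration–response format with most substances from 19.5 nM. CYP2D6 + pro-luciferin substrate, 15 min with compound, then 1x NADPH regen, 30–45 min RT dark. Glo detection 30 min, luminescence. Quinidine control.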

Assay [12] concerns the target Cytochrome P450 2C9 (Homo sapiens) (UniProt P11712). The assay is described as follows: qHTS for inhibitors of CYP2C9 against the NCATS DSHEA and TCM libraries (AID 1919973).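 Note: luminogenic pro-luciferin CYP2C9 substrate turned into luciferin with NADPH regeneration; series mostly up to about 34 µM; % is set by controls: 0 for no effect and ±100 for the full control effect.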 In short, it runs like this: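 Substances were tested against enzyme with a pro-luciferin substrate; minus-enzyme wells served as background. After NADPH-initiated oxidation (30-45 min, RT), light was generated with P450-Glo reagent.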

For assay [13], the target named is Cytochrome P450 1A2 (Homo sapiens) (UniProt P05177). The assay is described as follows: qHTS for inhibitors of CYPIA2 against the NCATS DSHEA and TCM libraries (AID 1919976). Put shortly:
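Luminescence read-out: pro-luciferin converted to D-luciferin by CYP1A2, detected with P450-Glo reagent after 30 min RT. Enzyme plus substrate got compounds for 15 min RT; NADPH regeneration solution (final 1x) started a 30-45 min reaction, light-protected.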

Assay [14] is described as follows: qHTS Counterscreen for compound interference against the NCATS DSHEA and TCM libraries (AID 1919978).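 Note: compounds preincubated with 1 µM D-luciferin or buffer before detection reagent; % of control where 0% means no effect.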 The conditions noted are these: firefly luciferase detection reagent interference, luminescence. Put shortly: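 With 1 uM D-luciferin or phosphate buffer only, compounds at final 19.5 nM–39.8 uM were incubated for 15 min at room temperature. Luciferase detection reagent was then added, and luminescence was measured after a further 30 min at room temperature.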

A short description of assay [15]: Dual reporter qHTS for agonist of Pregnane X Receptor (hPXR) against the NCATS DSHEA and TCM libraries: Fluorescence readout (AID 1920058). Note: 0% is about no effect. In short, it runs like this:
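Fluorescence read-out for cell viability: CellTiter-Fluor, 1 h at 37 °C, Ex/Em 405/540 nm. This followed ~24 h treatment of hPXR-Luc HepG2 cells with substances in agonist mode.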

The target of assay [16] is Nuclear receptor subfamily 1 group I member 2 (Homo sapiens) (UniProt O75469). The assay is described as follows: Dual reporter qHTS for agonist of Pregnane X Receptor (hPXR) against the NCATS DSHEA and TCM libraries: Luminescence readout (AID 1920059). Note: 0% is about no effect. In short, it runs like this:
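hPXR-Luc HepG2 cells, 2000/well in 5% charcoal-stripped FBS medium, attached 5 h, then exposed 24 h at 37C to compounds. Viability by CellTiter-Fluor, then luciferase luminescence with ONE-Glo.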

The target is the same in assay [17]. The assay is described as follows: Dual reporter qHTS for antagonist of Pregnane X Receptor (hPXR) against the NCATS DSHEA and TCM libraries: Luminescence Readout (AID 1920060).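 Note: HepG2 cells carrying hPXR luciferase reporter stimulated with rifampicin at 2 µM; 0% is about no effect.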 In short, it runs like this:
(§2)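 Antagonist mode: rifampicin 2 uM final co-added with compounds to hPXR-LucHepG2 cells for 24 h at 37C. Viability by CellTiter-Fluor, Ex/Em 405/540 nm, 1 h; reporter by ONE-Glo luminescence.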

Assay [18] in a line: Dual reporter qHTS for antagonist of Pregnane X Receptor (hPXR) against the NCATS DSHEA and TCM libraries: Fluorescence Readout (AID 1920061). Note: 0% is about no effect. Put shortly: as §2

Sequence of Nuclear receptor subfamily 1 group I member 2 (Homo sapiens) (O75469 whole entry, looked up): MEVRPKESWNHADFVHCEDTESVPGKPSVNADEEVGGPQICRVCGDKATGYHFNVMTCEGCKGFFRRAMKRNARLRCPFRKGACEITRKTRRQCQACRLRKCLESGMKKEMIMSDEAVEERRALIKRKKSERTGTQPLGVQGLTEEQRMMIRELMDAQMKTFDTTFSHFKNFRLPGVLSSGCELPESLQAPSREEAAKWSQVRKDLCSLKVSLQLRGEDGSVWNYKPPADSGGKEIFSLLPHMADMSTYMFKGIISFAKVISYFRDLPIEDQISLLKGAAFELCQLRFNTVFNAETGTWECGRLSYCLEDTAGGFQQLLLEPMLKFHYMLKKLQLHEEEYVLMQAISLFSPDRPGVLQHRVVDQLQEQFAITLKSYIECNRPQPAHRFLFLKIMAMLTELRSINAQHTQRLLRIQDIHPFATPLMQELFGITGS
Sequence of Dual specificity protein kinase CLK4 (Homo sapiens) (Q9HAZ1 whole entry, looked up): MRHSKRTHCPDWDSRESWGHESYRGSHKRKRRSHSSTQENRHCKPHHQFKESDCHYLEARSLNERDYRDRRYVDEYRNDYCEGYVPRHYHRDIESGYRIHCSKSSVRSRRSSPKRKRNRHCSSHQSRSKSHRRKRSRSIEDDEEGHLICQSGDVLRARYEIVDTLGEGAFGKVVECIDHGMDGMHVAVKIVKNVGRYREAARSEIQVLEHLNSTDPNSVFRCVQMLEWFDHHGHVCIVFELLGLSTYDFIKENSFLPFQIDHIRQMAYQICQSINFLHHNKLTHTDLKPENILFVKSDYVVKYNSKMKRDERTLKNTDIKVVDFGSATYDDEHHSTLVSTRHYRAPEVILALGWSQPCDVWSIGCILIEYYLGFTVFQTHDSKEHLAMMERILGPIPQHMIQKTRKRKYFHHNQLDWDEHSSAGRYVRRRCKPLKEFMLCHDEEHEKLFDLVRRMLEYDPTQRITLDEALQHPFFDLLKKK
Sequence of Ubiquitin carboxyl-terminal hydrolase 1 (Homo sapiens) (O94782 whole entry, looked up): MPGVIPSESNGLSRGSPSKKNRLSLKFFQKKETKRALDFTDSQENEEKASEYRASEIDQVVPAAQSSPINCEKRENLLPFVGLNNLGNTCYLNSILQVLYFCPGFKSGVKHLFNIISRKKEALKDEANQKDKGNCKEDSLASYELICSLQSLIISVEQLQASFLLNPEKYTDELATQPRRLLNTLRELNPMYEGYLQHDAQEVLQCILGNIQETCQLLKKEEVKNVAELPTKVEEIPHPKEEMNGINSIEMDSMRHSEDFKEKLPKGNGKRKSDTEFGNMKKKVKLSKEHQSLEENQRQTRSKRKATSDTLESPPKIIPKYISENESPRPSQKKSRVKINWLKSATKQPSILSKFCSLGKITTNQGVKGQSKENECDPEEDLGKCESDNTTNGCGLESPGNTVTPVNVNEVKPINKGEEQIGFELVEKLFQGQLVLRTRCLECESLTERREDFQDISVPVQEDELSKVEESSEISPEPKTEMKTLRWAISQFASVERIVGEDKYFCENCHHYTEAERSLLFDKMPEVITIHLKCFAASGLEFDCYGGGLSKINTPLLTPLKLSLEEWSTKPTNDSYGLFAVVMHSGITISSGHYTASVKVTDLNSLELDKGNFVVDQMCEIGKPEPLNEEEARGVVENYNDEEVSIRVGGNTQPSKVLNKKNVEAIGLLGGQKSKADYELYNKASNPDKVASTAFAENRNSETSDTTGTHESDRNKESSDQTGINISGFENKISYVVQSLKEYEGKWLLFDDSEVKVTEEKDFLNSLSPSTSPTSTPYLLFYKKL
Sequence of Glucocorticoid receptor (Homo sapiens) (P04150 whole entry, looked up): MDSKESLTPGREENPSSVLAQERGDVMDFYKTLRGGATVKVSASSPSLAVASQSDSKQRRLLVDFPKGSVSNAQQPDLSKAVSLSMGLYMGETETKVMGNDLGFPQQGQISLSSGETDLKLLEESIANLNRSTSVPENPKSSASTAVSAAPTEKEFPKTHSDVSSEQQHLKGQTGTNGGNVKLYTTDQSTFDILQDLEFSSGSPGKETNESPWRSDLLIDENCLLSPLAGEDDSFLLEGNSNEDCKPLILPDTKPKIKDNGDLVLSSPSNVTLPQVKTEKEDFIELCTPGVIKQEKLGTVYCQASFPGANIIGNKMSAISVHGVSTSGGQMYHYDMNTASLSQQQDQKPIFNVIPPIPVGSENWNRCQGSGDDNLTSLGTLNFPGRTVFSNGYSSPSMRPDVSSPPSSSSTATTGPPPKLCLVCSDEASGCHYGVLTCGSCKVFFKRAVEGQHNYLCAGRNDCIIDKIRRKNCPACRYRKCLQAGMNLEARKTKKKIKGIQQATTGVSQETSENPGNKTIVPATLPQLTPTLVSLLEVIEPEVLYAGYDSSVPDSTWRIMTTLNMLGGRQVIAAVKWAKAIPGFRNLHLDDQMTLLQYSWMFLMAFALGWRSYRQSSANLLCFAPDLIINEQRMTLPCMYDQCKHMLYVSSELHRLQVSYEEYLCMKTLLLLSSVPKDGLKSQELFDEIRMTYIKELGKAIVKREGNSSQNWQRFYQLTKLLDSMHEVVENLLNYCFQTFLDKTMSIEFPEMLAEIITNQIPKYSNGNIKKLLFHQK
Sequence of Nuclear receptor subfamily 1 group I member 3 (Homo sapiens) (Q14994 whole entry, looked up): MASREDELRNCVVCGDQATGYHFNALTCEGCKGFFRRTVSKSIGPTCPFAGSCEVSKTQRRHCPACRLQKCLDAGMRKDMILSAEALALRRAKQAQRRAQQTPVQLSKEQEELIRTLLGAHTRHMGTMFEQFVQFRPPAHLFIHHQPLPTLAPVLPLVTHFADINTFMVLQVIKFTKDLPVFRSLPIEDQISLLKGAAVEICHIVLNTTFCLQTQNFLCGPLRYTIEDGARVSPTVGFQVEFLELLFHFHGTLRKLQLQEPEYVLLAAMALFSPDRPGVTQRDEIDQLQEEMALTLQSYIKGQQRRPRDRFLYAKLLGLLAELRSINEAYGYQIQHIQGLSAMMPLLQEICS
Sequence of Cytochrome P450 2D6 (Homo sapiens) (P10635 whole entry, looked up): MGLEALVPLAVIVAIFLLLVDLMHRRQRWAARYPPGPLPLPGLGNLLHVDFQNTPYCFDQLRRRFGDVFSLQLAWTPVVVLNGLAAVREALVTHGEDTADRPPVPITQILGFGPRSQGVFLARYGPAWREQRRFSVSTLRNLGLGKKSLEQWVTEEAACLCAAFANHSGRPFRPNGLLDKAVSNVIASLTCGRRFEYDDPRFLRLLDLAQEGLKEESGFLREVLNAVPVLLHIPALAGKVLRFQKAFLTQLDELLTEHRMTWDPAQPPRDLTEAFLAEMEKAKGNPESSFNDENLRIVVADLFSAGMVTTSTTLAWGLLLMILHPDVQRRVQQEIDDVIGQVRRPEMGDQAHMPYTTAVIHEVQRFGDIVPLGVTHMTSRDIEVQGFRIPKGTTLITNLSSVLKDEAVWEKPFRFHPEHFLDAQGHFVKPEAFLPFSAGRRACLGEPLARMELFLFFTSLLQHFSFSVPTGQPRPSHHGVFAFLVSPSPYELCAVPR
Sequence of Cytochrome P450 2C9 (Homo sapiens) (P11712 whole entry, looked up): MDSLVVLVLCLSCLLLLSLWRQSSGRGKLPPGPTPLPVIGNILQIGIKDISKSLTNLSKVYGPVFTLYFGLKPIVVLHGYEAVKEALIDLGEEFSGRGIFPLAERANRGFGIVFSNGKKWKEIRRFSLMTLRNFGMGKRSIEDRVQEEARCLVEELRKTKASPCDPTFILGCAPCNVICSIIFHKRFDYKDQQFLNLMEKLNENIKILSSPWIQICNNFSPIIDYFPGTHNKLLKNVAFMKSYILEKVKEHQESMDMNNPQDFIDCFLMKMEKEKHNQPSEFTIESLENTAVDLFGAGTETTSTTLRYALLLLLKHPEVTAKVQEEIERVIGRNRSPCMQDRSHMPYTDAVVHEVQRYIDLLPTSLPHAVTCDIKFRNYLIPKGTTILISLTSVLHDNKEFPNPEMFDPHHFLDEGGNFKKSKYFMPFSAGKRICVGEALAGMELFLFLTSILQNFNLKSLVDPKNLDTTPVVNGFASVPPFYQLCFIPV
Sequence of Cytochrome P450 1A2 (Homo sapiens) (P05177 whole entry, looked up): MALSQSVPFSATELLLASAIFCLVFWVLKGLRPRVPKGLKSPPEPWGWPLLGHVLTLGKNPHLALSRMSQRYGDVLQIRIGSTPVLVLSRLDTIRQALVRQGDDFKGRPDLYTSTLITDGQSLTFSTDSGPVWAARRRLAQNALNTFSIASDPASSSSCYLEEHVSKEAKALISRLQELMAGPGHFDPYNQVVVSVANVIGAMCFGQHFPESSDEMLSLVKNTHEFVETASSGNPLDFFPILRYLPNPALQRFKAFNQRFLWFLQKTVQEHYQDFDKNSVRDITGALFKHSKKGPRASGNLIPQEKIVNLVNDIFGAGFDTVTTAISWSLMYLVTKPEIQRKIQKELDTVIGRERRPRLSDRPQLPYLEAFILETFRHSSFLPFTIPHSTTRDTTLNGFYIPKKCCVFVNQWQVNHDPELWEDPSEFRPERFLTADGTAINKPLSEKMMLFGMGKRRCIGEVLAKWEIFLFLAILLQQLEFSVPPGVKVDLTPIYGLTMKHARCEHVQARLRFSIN

As to `COCCn1c(=O)c(CCc2ccccc2)nc2cnc(OCc3ccccc3)nc21`, the compound was classed as inactive in assay [1]. Moreover, the Potency entry in assay [2] and in [3] was “inactive” in each case.

`COc1ccc2[nH]cc(CCNc3ncncc3-c3ccccc3C)c2c1`: in assay [1], the call was inactive. For the same compound, the Potency in assay [4] is above 46 µM. Moreover, the Potency entry in assay [5] is “inactive”.

Take `CN1CCN(c2ncc3nc(CCc4ccccc4)c(=O)n(CCc4ccccc4)c3n2)CC1`: in [1], the result was inactive. Also, in [4], the Potency was above 9.22 µM. The Potency result in assay [5], in assay [2] and in assay [3] was “inactive” throughout.

Turning to `CC1(C)C2CCC1(C)C(O)C2` (configuration not stated), the compound was called inactive in [6], in assay [7], in assay [9], in assay [10], in assay [15] and in [17]. The compound was called inactive in assay [18]. For the same compound, the Potency result in [8], in assay [11], in assay [12], in assay [13] and in assay [16] was “inactive” throughout. For the same compound, in [14], the max response was 1.58%.

For `COc1ccccc1CNc1nc(-c2ccoc2)nc2ccccc12`, the result in [1] was inactive. Besides, the Potency entry in assay [5] and in assay [3] was “inactive” each time.

Take `CN(C)c1ncc2nc(CCc3ccccc3)c(=O)n(CCc3ccccc3)c2n1`: the call in [1] was inactive. In addition, the Potency in [4] is above 9.22 µM. For the same compound, the Potency result in assay [2] and in assay [3] was “inactive” in each case.

Turning to `Cc1ccccc1-c1ccc2ncnc(-n3ccnc3)c2c1`, the Potency in assay [4] was above 46 µM; in assay [2], 3.98 µM (active). Moreover, the Potency entry in assay [3] was “inactive”.

Take `N#Cc1ccccc1-c1ccc2ncnc(NCc3cccnc3)c2c1`: the outcome in [1] was inactive. Besides, in [4], the Potency is above 46 µM.

For `FC(F)(F)c1ccccc1-c1nc(NCc2cccnc2)c2ccccc2n1`, the call in assay [1] was inactive. Moreover, the Potency is above 46 µM in [4] and 12.6 µM (active) in [3]. The Potency entry in assay [5] and in [2] was “inactive” in each case.

Turning to `Cc1ncc(COP(=O)(O)O)c(C)c1O`, the call in [1], in assay [6], in [7], in assay [9], in assay [10] and in assay [15] was inactive. Besides, the call in [17] and in assay [18] was inactive. For the same compound, the Potency in [4] was above 46 µM. Besides, the activity change, negative = inhibition in assay [5] was 4.19% [at 11.4 µM]. Further, the Potency entry in assay [8], in [11] and in assay [16] was “inactive” each time. In assay [14], the max response is -1.84%.

As to `COc1ccc2[nH]cc(CCNc3ncnc4ccc(-c5ccoc5)cc34)c2c1`, the result in [1] was inactive. In addition, the Potency was above 46 µM in assay [4] and 0.562 µM (active) in [2]. The Potency entry in [5] is “inactive”.

In the case of `CN1CCN(c2ncc3nc(-c4cccc(C#N)c4)c(=O)n(CCc4ccccc4)c3n2)CC1`, in [1], the result was inactive. In addition, in [4], the Potency was above 9.22 µM. Moreover, the Potency entry in assay [5], in [2] and in assay [3] was “inactive” in each case.

For `COCCn1c(=O)c(-c2ccccc2)nc2cnc(Oc3cccc(Cl)c3)nc21`, the result in [1] was inactive. Further, the Potency result in [5], in [2] and in assay [3] was “inactive” in each case.

Take `Cn1c(=O)c(-c2ccc(Cl)cc2)nc2cncnc21`: the result in assay [1] was inactive. The Potency in assay [4] is above 9.22 µM. Also, the Potency result in assay [5] and in assay [2] was “inactive” in each case.

Turning to `c1cncc(CNc2nc(-c3cccnc3)nc3ccccc23)c1`, the outcome in assay [1] was inactive. In addition, the Potency in [4] is above 46 µM; in [2], 11.2 µM (active). The Potency result in [5] and in assay [3] was “inactive” in each case.
